Test results taken from ChEMBL document CHEMBL3988442, “University of Dundee, Small-Polar-MMV Screening Library” (2021).
Hit rate of the full screen: of about 48,000 compounds, about 13,000 (27%) showed an effect of 50% or more. Some of the results follow.

The compounds below were run on Wolbachia pipientis (assay: Anti-Wolbachia Cell-Based Screen). Settings: 5 µM.
Format: functional
Parameters: scale not given: in the data most compounds retested in dose-response had high values

SMILES	Percent Effect
CSc1nc2cc(C)n(CC(=O)Nc3nccs3)c2c(=O)n1CC(C)C	-4.494%
CC(C)NC(=O)N1CCC2(CC1)CN(C(=O)NC(C)C)CCO2	117%
COc1cc(CN2C[C@H](OC)[C@]3(CCCO3)C2)ccc1F	93.9%
Cn1cc(C2CC(=O)NC23CCN(CC2CC2)CC3)cn1.O=C(O)C(F)(F)F (stereo not given)	-10.6%
COCC1Cn2nnc(-c3cnn(C)c3)c2CN1Cc1ccc(C)s1.O=C(O)C(F)(F)F (stereo not given)	-9.357%
Cc1cc(C(=O)N2Cc3ccccc3OC3(CCOCC3)C2)nc(N)n1	-4.105%
Cc1cccc(-c2nc(CN3CCCCC3Cn3cncn3)no2)c1 (stereo not given)	-2.041%
O=C(O)C(F)(F)F.O=C(O)C(F)(F)F.O=C(O)C(F)(F)F.c1cncc(CN2CC[C@@H]3[C@@H]2CCN3Cc2ccc3c(c2)OCO3)c1	-20.95%
COc1ccc(C)cc1C(=O)N1CCCC(n2cncn2)C1 (stereo not given)	125.6%
COCCN(C)C[C@@H]1CN(C(=O)c2c(F)ccc(OC)c2F)C[C@@H]1CO	-13.51%
CC(C(=O)N(Cc1ccc(F)cc1)CC(F)(F)F)S(C)(=O)=O (stereo not given)	19.96%
NC(=O)C1CCN(Cc2cc3c(cc2Br)OCCO3)C1 (stereo not given)	0.4913%
CCC(C#N)NC(=O)c1ccc(Oc2cccnc2)cc1 (stereo not given)	-3.415%
CC(=O)c1cccc(OCC(=O)N(CC(C)C)C2CCN(C)CC2)c1	-3.463%
N#Cc1nccnc1NC1CCN(c2ccccc2OC(F)F)C1 (stereo not given)	9.423%
O=C1CC(NCc2ccncc2)CN1Cc1cccc(F)c1 (stereo not given)	-21.37%
COc1c(C(=O)N2CCOCC2)cnc2c1c(C)nn2C	129.8%
CC(C)N(C)Cc1nnc2n1CCCN(c1cnccn1)C2	115.4%
O=C(NCCNc1ccccn1)N1CCSCC1	1.97%
O=C(O)C1CCN(c2nc3c(-c4ccccc4F)csc3c(=O)[nH]2)CC1	-3.996%
O=C(Cc1cccc2cccnc12)N1CCCN(c2cccnn2)CC1	-1.609%
CN1CCN(CC2(O)CCN(C(=O)CCc3ccccc3F)C2)CC1 (stereo not given)	132.9%
CC(C)CCC(C)NC(=O)Nc1ccccn1 (stereo not given)	3.296%
OCCC1CN(c2ncnc3[nH]cnc23)CCN1Cc1ccccc1F (stereo not given)	-3.014%
CSc1ccc(CNC2(c3ccc(F)cc3)CCOCC2)cc1	-10.48%

SMILES	Percent Effect
Cc1ccn(CCC(=O)N2CCOC(c3nc(-c4cccs4)no3)C2)n1 (stereo not given)	-6.468%
O=C(N[C@@H]1CCNC[C@H]1O)c1ccc(F)c(F)c1	7.783%
CC(O)CNC(=O)NCCCN1CCN(c2ncccn2)CC1 (stereo not given)	-2.851%
CC(C)NC(=O)NCC(Cc1ccc(F)cc1)C(N)=O (stereo not given)	96.65%
CCN(CC)c1ccc(CNC(=O)c2ccccn2)cn1	19.52%
CSCCCNc1ncnc2cccc(F)c12	-37.93%
CS(=O)(=O)N1CCN(C(=O)CCC2CCCO2)CC1 (stereo not given)	1.133%
Cc1nc2sccn2c1C(=O)N1CCn2nc(C(=O)NC3CC3)cc2C1	8.039%
CC(O)CN1CC2(CCC1=O)CCN(C(=O)c1cnn(C)c1)CC2 (stereo not given)	-4.211%
O=C(O)C(F)(F)F.O=C([C@H]1COC[C@H]2CN(C3CCOCC3)C[C@H]21)N1CCC(F)CC1	-1.372%
Cc1cc(CN2CCN(S(C)(=O)=O)CC(C(=O)N(C)C)C2)no1 (stereo not given)	130.4%
CC(=O)NC[C@H]1OC[C@@H](NC2CCC(F)(F)CC2)[C@@H]1O	-10%
CCn1ncnc1C(C)Nc1cc(C2CC2)ncn1 (stereo not given)	83.57%
O=C(O)C(F)(F)F.O=C(c1ccc(O)cc1)N1C[C@@H]2OCCN(c3ncccn3)[C@@H]2C1	101.3%
CNC(=O)[C@H]1C[C@H]2OCC[C@H]2N(CC2CCOCC2)C1.O=C(O)C(F)(F)F	-4.721%
COc1ccccc1C1(CNc2nnc(C)c(C)c2C#N)CCCC1	-5.07%
Cn1cc(S(=O)(=O)NCCc2nnc3ccccn23)cn1	-3.582%
COc1cc(C)nc(N2CCN(C(=O)CN(C)C3CC3)CC2)n1	-6.068%
Cc1cccc(C(=O)N2CCN(C)CC2)c1NC(=O)c1ccncc1	-3.532%
COC(=O)c1sc2nc3c(c(C(F)(F)F)c2c1N)CN(C(C)=O)CC3	5.653%
COc1cccc(OC)c1C(=O)N1CC(=O)N(C2CCC2)CC(O)C1 (stereo not given)	125.2%
CCN1CCCC(C)(C(=O)NCCc2nnc(C)[nH]2)C1 (stereo not given)	0.7717%
CC(C)(C)c1coc([C@@H]2COCCN2Cc2cnc3ccccc3c2)n1	-14.41%
CCc1nc(C)sc1CN1CC[C@](O)(CC)[C@H](O)C1	116.1%
O=C(NCCNc1cc(N2CCCC2)ncn1)c1cnccn1	10.51%

SMILES	Percent Effect
CC(=O)N1CCC(c2nnc3ccc(C(=O)NCCN(C)C)cn23)C1 (stereo not given)	-5.924%
CCOc1ncccc1NC(=O)N1CCc2ccccc2C1	-0.7073%
CCN1CCC2(CN(C(=O)N(C)C)CC23CCNCC3)C1=O.O=C(O)C(F)(F)F (stereo not given)	-16.29%
Cc1ccc(NC(=O)NCC(c2cnn(C)c2)N(C)C)c(C)c1 (stereo not given)	-2.112%
C1CCC(NCC2(N3CCOCC3)CCSC2)C1 (stereo not given)	-110.3%
Cc1ccccc1C1CCCN1C(=O)CN1CC2(CCNCC2)OC1=O (stereo not given)	-3.464%
CN(C1CCN(c2ccccn2)CC1)S(=O)(=O)c1ccc(F)cc1	18.41%
Cc1noc(C)c1C(=O)N(C)C(C)c1ccncc1 (stereo not given)	-19.42%
CNC(=O)CCc1cc(C)nc(C2CCCN2)n1 (stereo not given)	-4.947%
O=C(CN1CCOC(Cn2cccn2)C1)NCc1cccs1 (stereo not given)	2.249%
O=C(c1ncn2c1CNS(=O)(=O)c1ccccc1-2)N1CCCCCC1	-12.52%
O=C(O)C(F)(F)F.O=C(O)C(F)(F)F.c1cncc(OCC2CN(Cc3nccs3)Cc3nccn3C2)c1 (stereo not given)	104%
COc1cccc(-c2cccc(N3CCC(N[C@@H]4CCOC4)CC3)c2)c1	68.86%
Cc1ccoc1C(=O)N1C[C@@H]2[C@@H](C1)OCC(=O)N2Cc1cccnc1.O=C(O)C(F)(F)F	8.295%
CCOc1cccc(CNc2cnn(CC(C)C)c2CC)c1	-19.91%
N#Cc1ccc2c(c1)CN(C(=O)C1CC=CC1)C2c1cnco1 (stereo not given)	-2.479%
CC(C)(C)CC(=O)NC(C)(C(N)=O)c1cccc(Cl)c1 (stereo not given)	91.43%
CCc1nc(C2CCCN2Cc2nc(CCOC)no2)no1 (stereo not given)	-0.7381%
Cc1nccn1-c1cccc(C2CCCN2S(=O)(=O)N(C)C)n1 (stereo not given)	5.145%
Cc1cc(C(=O)NC2CCc3c(ccc(=O)n3CC3CC3)C2)no1 (stereo not given)	117.2%
O=C(CCc1nc(Cl)n[nH]1)N1C[C@@H](CN2CCCCC2)[C@@H](CO)C1	12.3%
CC(C)(C)C(=O)N1CCC(c2noc(C3CCC(=O)N3)n2)CC1 (stereo not given)	136.3%
Cc1noc2nc(C3CCN(Cc4ccccn4)CC3)cc(C(F)F)c12	126.2%
COc1ccc(F)cc1CN1CCN(Cc2nccn2C)C(C)C1 (stereo not given)	-0.7274%
CCOc1ccc(NC(=O)NCc2cccnc2OCC)cc1	105.6%

SMILES	Percent Effect
Cc1cccc(CN(C(=O)CS(C)(=O)=O)C(C)C)c1	-6.499%
Cc1cnc2n(c1=O)C(CC(=O)NCc1ccc(F)cc1)CS2 (stereo not given)	120.7%
Cc1nc(C(=O)NC2CCN(CCOc3ccc(Br)cc3)CC2)cs1	6.734%
CCN1C(=O)C2(CCOCC2)c2cc(NC(=O)c3cccn3C)ccc21	0.2171%
COc1ccc(N2CCN(CC[C@H](O)c3ccccc3)CC2=O)cc1	-22.52%
O=C(NCc1cccnc1)N1CCSCC1CCO (stereo not given)	-15.06%
CCN(C)Cc1cccc(CNC(=O)NCCc2ccccn2)c1	112.6%
Cn1c(CN2CCC(OCc3cccnc3)CC2)cc2ccccc21	-15.6%
Cc1cc(C)c2c(N3CCC(C(=O)N4CCOCC4)CC3)ncnc2n1	125.4%
O=C(O)C(F)(F)F.c1ccc(OC2COC3(CCN(Cc4ccccn4)CC3)C2)cc1 (stereo not given)	-3.872%
CC(=O)N1CCC(c2cccc(-c3cccc(C(=O)O)c3)n2)CC1	150.5%
CCn1c(N)nc2cc(C(=O)N3Cc4ccccc4C3)cnc21	-3.386%
COCC(=O)N1CCCC(c2nc(N)ncc2-c2cccc(F)c2)C1 (stereo not given)	111.1%
Cc1csc(CNC(=O)Nc2ccc3c(c2)OCO3)n1	95.91%
O=C(c1c2c(NCC3CC3)ncnc2n2ccccc12)N1CCCC1	17.48%
Cc1cccc(CNc2n[nH]c(C)n2)c1	94.75%
CS(=O)(=O)N1C[C@@H]2COC[C@]2(COCC(=O)N2CCCC2)C1	114.9%
Cc1ccc(CN2C[C@@H]3CCCO[C@@H]3[C@H](NC(=O)CC3CC3)C2)s1.O=C(O)C(F)(F)F	2.329%
CCSCCNC(=O)Nc1cc(C(=O)N2CCOCC2)ccc1Cl	4.121%
Fc1cccc2c1CCC2NCc1ccc(N2CCOCC2)cc1 (stereo not given)	19.23%
FC(F)(F)C1CN(Cc2cnc3c(-c4ccccc4)cnn3c2)CCO1 (stereo not given)	27.88%
CCn1nc2c(cc1=O)CN(c1nc3ccccc3s1)CC2	17.49%
CSC1=Nc2c(cnn2-c2ccccc2)C2=NCCCN12	110.4%
CCCN1CCCC2(CCN(S(=O)(=O)N3CCC(OC)CC3)C2)C1=O (stereo not given)	-17.89%
CN(C)c1ncccc1NC(=O)COCC1CC1	7.684%
